Reference: the supplement of paper PMC7411054

Experiments:
Conditions in all cases: treatment time: 24 h
HepG2-ACTB-RAB5A = experiment: lowest phenotypically active concentration; higher = less potent
Outline: (§1)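 Fifteen gene-edited A549, HepG2 and WPMY1 reporter lines (BFP segmentation plus GFP and RFP/FusionRed markers) were treated at 0.3, 1, 3 or 9 µM for 24 h, four wells each, then imaged live. Live-cell features per well were normalised to DMSO control wells. Deviation required ≥3 of 4 wells beyond the 95th percentile of DMSO Euclidean distances, and reproducibility required median replicate Pearson correlation above the 95th percentile of non-replicates. Phenotypic activity needed both criteria.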

HepG2-CANX-COX4 = experiment: as above
Outline: as §1

HepG2-TP53BP1-CLTA = experiment: as above
Outline: as §1

HepG2-TUBA1B-RELA = experiment: as above
Outline: as §1

WPMY1-ACTB-RAB5A [1] = experiment: as above
Outline: as §1

WPMY1-GM130-SQSTM1 = experiment: as above
Outline: as §1

WPMY1-TP53BP1-CLTA = experiment: as above
Outline: as §1

WPMY1-ACTB-RAB5A [2] = experiment: phenotypically active (imaging signature differs from DMSO and reproducible) at any of 0.3-9 uM (binary (1 = active, 0 = inactive)); higher = active
Outline: as §1

WPMY1-CANX-COX4 = experiment: lowest phenotypically active concentration; higher = less potent
Outline: as §1

WPMY1-TUBA1B-RELA = experiment: as above
Outline: as §1

Row | SMILES | lowest phenotypically active concentration (HepG2-ACTB-RAB5A) [µM] | lowest phenotypically active concentration (HepG2-CANX-COX4) [µM] | lowest phenotypically active concentration (HepG2-TP53BP1-CLTA) [µM] | lowest phenotypically active concentration (HepG2-TUBA1B-RELA) [µM] | lowest phenotypically active concentration (WPMY1-ACTB-RAB5A [1]) [µM] | lowest phenotypically active concentration (WPMY1-GM130-SQSTM1) [µM] | lowest phenotypically active concentration (WPMY1-TP53BP1-CLTA) [µM] | phenotypically active (WPMY1-ACTB-RAB5A [2]) | lowest phenotypically active concentration (WPMY1-CANX-COX4) [µM] | lowest phenotypically active concentration (WPMY1-TUBA1B-RELA) [µM]
1 | CC(C)CNc1nc(-c2cccc3ncccc23)cn2c(-c3ccc(C(=O)NC4CC4)cc3)cnc12 | 1 | 1 | 1 | 1 | 1 | 1 | 1 | 1 (active) | – | –
2 | CC(C)(C)c1cc(NC(=O)Nc2ccc(-c3cn4c(n3)sc3cc(OCCN5CCOCC5)ccc34)cc2)no1 [quizartinib] | 9 | – | – | 3 | 3 | 9 | 9 | 1 (active) | 1 | 3
3 | CCN(CC)CCNc1ccc(CO)c2sc3ccccc3c(=O)c12 [hycanthone] | 9 | – | 9 | 9 | 9 | 3 | 9 | 1 (active) | 9 | 9
4 | CNc1nc(-c2ccc3c(N)n[nH]c3c2)cc(N2C[C@@H](C(=O)NC3CCCCC3)CC[C@H]2C)n1 | – | 3 | 3 | 9 | 1 | ≤ 0.3 | ≤ 0.3 | 1 (active) | 1 | 1
5 | COc1cc2c(cc1O)CC[C@@H]1[C@@H]2CC[C@]2(C)[C@@H](O)CC[C@@H]12 [2-methoxyestradiol] | 3 | 1 | 3 | 3 | 1 | – | 1 | 1 (active) | 1 | 1
6 | CN(C)C(=O)C(CCN1CCC(O)(c2ccc(Cl)cc2)CC1)(c1ccccc1)c1ccccc1 [loperamide] | 3 | – | 9 | 3 | 9 | 9 | 9 | 1 (active) | 9 | 9
7 | CN1CCN([C@H]2CC[C@H](n3cc(-c4ccc(Oc5ccccc5)cc4)c4c(N)ncnc43)CC2)CC1 | ≤ 0.3 | 1 | 1 | ≤ 0.3 | ≤ 0.3 | ≤ 0.3 | 1 | 1 (active) | – | ≤ 0.3
